Screening results: PubChem BioAssay, National Center for Advancing Translational Sciences (NCATS)
TRb SRC2 PPI: qHTS for Inhibitors of the Interaction of Thyroid Hormone Receptor and Steroid Receptor Coregulator 2. Thyroid hormone receptor beta (Homo sapiens), P10828. TRbeta-SRC2 peptide binding, fluorescence polarization; receptor liganded with 1 µM T3. Potency, µM (top dose mostly 106 µM), most hits filed as inhibitors. 280,000 tested, 0.065% active; also: nearly all actives have a fitted effect of over 50% in size
Target sequence (P10828 whole entry, looked up): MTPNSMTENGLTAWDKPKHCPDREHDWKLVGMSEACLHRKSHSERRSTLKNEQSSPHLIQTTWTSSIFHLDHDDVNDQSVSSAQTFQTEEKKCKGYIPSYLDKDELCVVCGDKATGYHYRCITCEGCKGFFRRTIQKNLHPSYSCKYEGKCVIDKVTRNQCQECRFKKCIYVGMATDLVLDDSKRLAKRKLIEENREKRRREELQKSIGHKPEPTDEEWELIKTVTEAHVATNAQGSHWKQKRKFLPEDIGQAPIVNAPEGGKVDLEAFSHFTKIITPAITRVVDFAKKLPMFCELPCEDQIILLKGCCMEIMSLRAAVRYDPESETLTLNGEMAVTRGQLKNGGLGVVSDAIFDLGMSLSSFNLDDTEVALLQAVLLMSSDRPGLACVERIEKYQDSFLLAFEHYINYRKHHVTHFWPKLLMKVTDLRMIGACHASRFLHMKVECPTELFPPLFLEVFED
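TRb LBD 0.6 uM + Texas Red SRC2 peptide 20 nM, 1 uM T3, Tris buffer w/ 5% DMSO; compound pinned, 5 h RT; FP read ex 555/em 632; normalized to unbound and bound controls.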
Tau fluor cs: Counterscreen qHTS for Inhibitors of Tau Fibril Formation, Fluorescence Polarization; tau K18 P301L Alexa594 fluorescence, heparin fibrillization; 280,000 tested, 0.93% active; Potency, µM (doses to about 57.7 µM); AID 1463, 2008; also: nearly all actives have a fitted effect of over 55% in size
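Human K18 P301L tau (15 uM unlabeled plus 0.24 uM Alexa 594-labeled, final) in 100 mM sodium acetate pH 7 was mixed with compound and 20 uM heparin and incubated 6 hr at 37 C.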
Tau fibril FP: qHTS for Inhibitors of Tau Fibril Formation, Fluorescence Polarization | Microtubule-associated protein tau (Homo sapiens), P10636 | AID 1468, 2008 | 280,000 tested, 0.39% active | Potency, µM (titrated, usually from 57.7 µM), most hits filed as inhibitors | K18 P301L tau heparin fibrillization, Alexa594 FP, 6 h; also: nearly all actives have a fitted effect of over 55% in size
Target sequence (P10636 561-689 P618L limits assumed): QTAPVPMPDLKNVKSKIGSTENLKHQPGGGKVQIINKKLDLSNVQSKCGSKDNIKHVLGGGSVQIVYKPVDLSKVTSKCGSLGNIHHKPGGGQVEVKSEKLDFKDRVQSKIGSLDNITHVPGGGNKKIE
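Recombinant K18 P301L […], labeled with Alexa 594 at 0.24 uM over 15 uM unlabeled; heparin inducer 20 uM final; 37 C, 6 hr; FP endpoint.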
Tau fibril ThT: qHTS for Inhibitors of Tau Fibril Formation, Thioflavin T Binding. Microtubule-associated protein tau (Homo sapiens), P10636. recombinant tau K18 P301L, heparin-induced fibrillization, ThT fluorescence. Potency, µM (titrated, usually from 57.4 µM), actives largely listed as inhibitors. 270,000 tested, 2.1% active. AID 1460, 2008; also: nearly all actives have a fitted effect of over 55% in size
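ThT emission at 510 nm, taken 1 hr after adding 30 uM dye, quantifies aggregates formed when 20 uM heparin acts on human tau K18 P301L for 6 hr at 37 C.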
TR SRC2 fluor cs: Total Fluorescence Counterscreen for Inhibitors of the Interaction of Thyroid Hormone Receptor and Steroid Receptor Coregulator 2; Potency, µM (highest dose often 106 µM); 280,000 tested, 0.29% active; TRb/SRC2 Texas Red total fluorescence interference; AID 1479, 2009; active = well fitted curve in either direction with a large enough effect; inconclusive = small, poorly fitted or top-dose-only effect
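Human TRβ ligand-binding domain (0.6 uM) and Texas Red SRC2 peptide (20 nM) in Tris buffer with 1 uM T3 and 5% DMSO were incubated with pinned compound for 5 hr at ambient temperature. Total fluorescence was computed as S + 2P (555/632 nm).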
PNC assembly inh: High Content Assay for Compounds that inhibit the Assembly of the Perinucleolar Compartment; PC3M PTB-GFP, PNC prevalence imaging, 16 h; hits give low values; 140,000 tested, 3.1% active; activity change (PNC), negative = inhibition, % at 10 µM;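 active = readout at or below -70, meaning at least 70% loss of cells showing the perinucleolar compartment, a nuclear body marking cancer cells; inconclusive = readout between -30 and a set limit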
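Compounds are pinned in duplicate onto adhered PC3M cells stably expressing GFP-tagged PTB and incubated 16 h at 37 C. Cells are then fixed, nuclei stained with Hoechst, and PNC-positive cells counted.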
Numbers stand for hits; . = inactive; ? = inconclusive; / = no result given; [ ] = another dose, or the depositor's remark. This is a sample that favours compounds with a hit; in the whole collection about 4.6% have one here. Unless noted, calls follow the shape of the dose curve; as a rule, active = well fitted curve in the direction sought with a large enough effect; inconclusive = small, poorly fitted or top-dose-only effect, or another doubt; inactive = no such curve, though single readings can be large; an effect the other way counts as inactive or inconclusive.

SMILES	TRb SRC2 PPI	Tau fluor cs	Tau fibril FP	Tau fibril ThT	TR SRC2 fluor cs	PNC assembly inh
COc1ccc(C2C(C(C)=O)=C(O)C(=O)N2C)c(OC)c1 (stereo not given)	.	.	.	.	.	-127.2
COC(=O)c1cc2sc(C)cc2n1Cc1nc(-c2ccc(C)cc2)oc1C	.	?	.	?	89.1µM[quencher]	/
Cc1nc(Nc2ccc(C(=O)O)cc2)sc1-c1ccccc1	.	.	.	.	.	/
COc1ccc(-c2cc(C(=O)N3CCOCC3)c3cc(C)ccc3n2)cc1	.	.	.	.	.	.
Cc1ccc(OCC2Cn3c(nc4c3c(=O)[nH]c(=O)n4C)O2)cc1 (stereo not given)	.	.	.	.	.	-103
N#C/C(=C/c1ccc(N2CCCCCC2)o1)c1ccc(Cl)cc1	.	?	?	25µM	.	.
O=C(NC1CC(=O)N(c2ccccc2)C1)c1cc2ccccc2o1 (stereo not given)	.	.	.	.	.	/
COCCNC(=O)c1ccccc1NC(=O)c1ccccc1N(C)S(C)(=O)=O	.	.	.	.	.	-111
Cc1ccc(N2C(=O)[C@@H]3[C@H](C2=O)C2c4ccccc4C=NN2[C@@H]3C(=O)c2ccc(Cl)cc2)cc1 (stereo not given in full)	.	.	.	.	.	?
CC1CCN(C(=O)c2ccc(S(=O)(=O)N(C)C)cc2)C(C)C1 (stereo not given)	.	.	.	.	.	.
Cc1cc(C)n(CCc2nc(-c3cccs3)cs2)n1	.	.	.	.	.	.
Cn1c(Cc2csc(N)n2)nnc1SCC(=O)NCc1ccccc1	.	.	.	.	.	-92
Cc1ccccc1NC1=CC(=O)CC(C)(C)C1	.	.	.	.	.	.
CCCCCC1CC(CC(C)C(=O)Nc2nncs2)C(=O)O1 (stereo not given)	.	.	.	.	.	.
C=CCN1C(=O)/C(=C2\SC(N3CCOCC3)=NC2=O)c2cc(Br)ccc21	.	.	.	16µM	.	.
CN(C(=O)CCc1nc2ccccc2s1)c1ccccc1	.	.	.	.	.	-112
Cc1ccc2c(c1)C1(SCCS1)C(=O)N2	.	.	.	.	.	.
CC(C)(C)NC(=O)Cn1c(SCC(=O)NC2CCCCC2)nc2ccccc21	.	.	.	.	.	-100
CC1CCCN(c2ccc(/C=C(\C#N)c3nn(-c4ccccc4)c(N)c3C#N)cc2[N+](=O)[O-])C1 (stereo not given)	.	?	.	14.1µM	.	.
COc1ccc(N2CCC(CNC(=O)Nc3cccc(OC)c3)C2)cc1 (stereo not given)	.	16µM[quencher]	.	?	.	.
O=C(O)c1cccc(-n2cnnn2)c1	.	.	.	.	.	.
COc1ccc(/C=C/C(=O)NC(=S)Nc2cc([N+](=O)[O-])ccc2O)cc1OC	.	.	?	1.6µM	.	/
O=C(/C=C/c1ccco1)Nc1sc2c(c1C(=O)O)CCC2	.	.	.	?	.	.
O=C(NCc1cccnc1)C1CCN(S(=O)(=O)c2cccnc2)CC1	.	.	.	.	.	.
CSC1=C(C#N)C(c2ccccc2Cl)C2=C(N1)c1ccccc1C2=O (stereo not given)	.	?	?	28µM	.	.
SMILES	TRb SRC2 PPI	Tau fluor cs	Tau fibril FP	Tau fibril ThT	TR SRC2 fluor cs	PNC assembly inh
CC(C)c1ccc2[nH]c(O)c(N=NC(=S)NCCc3ccccc3)c2c1	.	?	.	?	.	.
O=C(Nc1cccnc1)c1ccc(COc2ccccc2Br)o1	.	.	.	.	.	.
COc1cc2c(C)c3c4c(cc(OC)c(OC)c4c2cc1OC)CCN3C	.	10µM[quencher]	?	?	.	/
O=S(=O)(Oc1ccc(Cl)cc1)c1ccccc1	.	/	/	/	.	/
Cc1snc(SCC(=O)c2ccc([N+](=O)[O-])cc2)c1C#N	.	.	?	14µM	.	/
COc1ccc(CCn2c(N3CCN(C)CC3)nc3c2c(=O)[nH]c(=O)n3C)cc1	.	.	.	.	.	.
O=C(COc1ccc([N+](=O)[O-])cc1)NCCc1nc2ccccc2[nH]1	.	.	.	.	.	/
Cc1c(CNC(=O)c2cnn3c2NC(c2ccc(Br)cc2)CC3C(F)(F)F)cnn1C (stereo not given)	.	.	?	.	.	-123
CN1/C(=C\C=N\O)C(C)(C)c2ccccc21	.	.	.	?	.	/
CC(C)(C)NC(=O)COc1ccc(CNc2ncn[nH]2)cc1	.	.	.	.	.	/
Cc1nnc(SCc2ccc3c(c2)OCO3)s1	.	.	.	.	.	.
Cc1ccc(Cl)cc1Nc1nc(-c2sc(NC(=O)c3ccccc3)nc2C)cs1	.	?	.	?	.	.
O=C(O)c1ccc(N=NN2CCCCC2)cc1	.	.	.	.	.	/
Cc1ccc(C(=O)OCC(=O)c2c[nH]c3ccccc23)cc1	.	.	.	.	.	.
CC(C)(C)c1ccc2c(c1)C(=O)c1ccccc1C2=O	.	.	.	.	.	?
O=C(c1ccc([N+](=O)[O-])cc1)N1CCSC1c1ccc(Br)cc1 (stereo not given)	.	.	.	.	.	/
CC(C)Cc1ccc(C(C)C(=O)OCC(=O)c2c[nH]c3ccccc23)cc1 (stereo not given)	.	?	22µM	.	.	?
CCOc1cccc(=O)c2c(C)n(CC(=O)c3ccccc3)c(C)c12	.	.	.	?	.	/
CCOc1ccc(CCNc2ccc3nnc(-c4ccccc4)n3n2)cc1OCC	.	.	.	.	.	-119
CCOCCOC(=O)c1ccc(-n2cnc(C)n2)nc1	.	.	.	.	.	/
COc1ccccc1-c1nnc2sc(COc3ccc(Cl)cc3Cl)nn12	.	.	.	.	.	.
CCOC(=O)CSc1c(-c2cccs2)[nH]c2ccccc12	.	8.91µM[quencher]	?	?	.	.
CC1(C)Cc2nc3oc4c(=O)n(CC(=O)Nc5ccccc5)cnc4c3cc2CO1	.	.	.	.	.	.
Cc1[nH]nc2c1C(c1ccc(-c3ccccc3C#N)o1)C(C#N)=C(N)O2 (stereo not given)	.	.	.	16µM	.	.
